From PubChem
Compounds with a hit are over-represented: about 3.5% of the library has one in this group of screens.
Pf apPOL block = Pf-apPOL inhibitors, biochemical, fluorescence | Plasmodium falciparum apicoplast DNA polymerase (apPOL) | 210,000 tested, 0.25% active | Recombinant Pf-apPOL, molecular beacon fluorescence, 1.5 h | inhibition, % at 10 µM | AID 1794808, 2022
mHTT CaM bind = mutant huntingtin-calmodulin interaction inhibitors – biochemical, AlphaScreen, primary screen; P42858; AlphaScreen His-mHTT/GST-CaM binding, luminescence; inhibition, % at 15 µM; 190,000 tested, 3.6% active; AID 1671202, 2021
Hits are given with their value; i = inactive; nt = no result shown. Rule as the data show it: active = inhibition above about 50%; inactive = the rest.

SMILES	Pf apPOL block	mHTT CaM bind
O=C(Nc1cccc(NC(=O)c2ccncc2)c1)c1ccncc1	99.3	i
O=C(NCCc1c[nH]c2ccccc12)Nc1ccc(Cl)cc1	i	nt
O=[N+]([O-])c1ccc(S(=O)(=O)CC(Cl)CS(=O)(=O)Cc2ccccc2)cc1 (stereo unspecified)	i	100
CCc1cc(-c2[nH]ncc2Oc2ccc(Cl)cc2)c(O)cc1O	i	100
O=C(Nc1ccccc1C(F)(F)F)OCCCN1CCC2(CCC(c3ccccc3)CC2)C1=O (stereo unspecified)	i	93
CSc1ccc(/C=C2\C(=O)Nc3ccc(Br)cc32)cc1	i	i
O=C(COc1ccc(Cl)cc1Cl)Nc1ccc(F)cc1	i	i
COc1ccc(C(=O)COc2ccc3c(-c4cc5cccc(OC)c5oc4=O)cc(=O)oc3c2)cc1	i	i
O=C1NN(c2ccccc2)C(=O)/C1=C/c1cccc(OCCOc2ccc([N+](=O)[O-])cc2)c1	i	i
Cc1cc2c(cc1C)NC(c1ccc(F)cc1)C1=C(CC(C)(C)CC1=O)N2 (stereo unspecified)	i	i
O=C(NCCc1nnc2ccc(SCc3ccccn3)nn12)c1ccccc1	i	i
CC(=O)N(C1=C(N2CCOCC2)C(=O)c2ccccc2C1=O)c1ccccc1	i	i
O=C(/C=C/c1ccccc1)Nc1c2c(nn1-c1ccc(Cl)cc1)CSC2	i	56.0
Fc1cccc(CN2CCc3nc(N4CCN(c5ccccn5)CC4)ncc3C2)c1F	i	i
O=C(Nc1ccc2nc(-c3ccco3)c(-c3ccco3)nc2c1)N1CCN(c2ccccn2)CC1	i	66
O=[N+]([O-])c1cc2c(cc1C=Nc1ccc(Cl)c(Cl)c1)OCO2	i	i
Cc1ccc2[nH]c3c(c2c1)CCCC3NCc1ccc(F)cc1 (stereo unspecified)	i	57
Cc1ccc(CC(=O)N2CCc3c(c(C(=O)NCc4ccc(F)cc4)nn3C)C2)cc1	i	69
CC1(C)CC(=O)c2sc(NC(=O)c3ccc(N4C(=O)CCC4=O)cc3)nc2C1	i	i
CN(C)S(=O)(=O)Oc1cc2sc(=O)oc2cc1Cl	i	i
CCOc1cc2c(c([N+](=O)[O-])c1)NC(c1ccc(Br)cc1)C1CC=CC21 (stereo unspecified)	i	i
Cc1nc2c(C(=O)NCCN(C)C)c[nH]n2c(=O)c1Cc1ccccc1F	i	i
COc1ccc(-c2c(C#N)c(SCC(N)=O)nc(C)c2C(=O)Nc2ccccc2)cc1OC	i	i
O=c1ccc(-c2ccccc2)nn1CCc1nc(-c2cccc(F)c2)no1	i	81.4
CC1CCCCN1CC(=O)N1N=C(c2ccc(F)cc2)CC1c1cccn1C (stereo unspecified)	i	60
SMILES	Pf apPOL block	mHTT CaM bind
O=C1CC(c2ccccc2)CC2=C1C(c1cccc(F)c1)Nc1ccccc1N2 (stereo unspecified)	i	i
COc1cc(/C=C2\C(=O)Nc3ccc(Br)cc32)cc([N+](=O)[O-])c1O	i	96.0
CN1/C(=C/C=C/c2ccc3ccccc3[n+]2C)C=Cc2ccccc21	i	100
Cc1cc(C)c(N2C(=O)CCC2=O)c(C)c1N1C(=O)CCC1=O	i	i
Cc1cccc(N=Cc2nc(-c3ccccc3Br)oc2O)c1	i	i
Cc1ccc(NC(=O)C2(S(=O)(=O)c3ccc(Cl)cc3)CC2)cc1F	84	i
Cc1sc(N)nc1-c1c[nH]c2ccccc12	i	94
CC(C)CN1C(=O)CCc2cc(NC(=O)C34CC5CC(CC(C5)C3)C4)ccc21	i	i
COc1ccc(N=C2NC(=O)/C(=C\c3ccco3)S2)cc1	i	i
Clc1ccc(N=Cc2ccccc2)cc1	i	nt
Oc1cccc(CN2CCN(C/C=C/c3ccccc3)CC2)c1	i	i
O[C@H]1CN(CC2CCCCC2)[C@@H](c2ccccc2)C[C@@H]1n1cc(C2CC2)nn1	i	70
COc1cc(/C=C2\C(=O)ON=C2C)cc(Br)c1OCc1ccc(F)cc1	i	i
Cc1ccccc1C1CC(c2ccc(Cl)cc2)Nc2ncnn21 (stereo unspecified)	i	i
CCC(C)NC(=O)c1cccc(-c2nc3cccnc3n2C)c1 (stereo unspecified)	i	i
O=C(CN(c1cccc(C(F)(F)F)c1)S(=O)(=O)c1ccccc1)Nc1cccc(Cl)c1	i	86
COC(=O)c1c(-c2ccccc2)csc1N	i	i
Cc1ccc(S(=O)(=O)N2CCSC2c2ccc(Br)cc2)cc1 (stereo unspecified)	i	i
